An excerpt weighted towards active compounds, which were near 1.8% of everything screened.
HDAC3 inhib: blocks human histone deacetylase 3 | inhibition, % at 8.3 µM | hit rate 0.15% among 320,000 | AID 2718 | O15379 | recombinant HDAC3, fluorogenic peptide/trypsin coupled, fluorescence; in the data active means inhibition above about 26%, passing the limit was not always enough
Target sequence (O15379 whole entry, looked up): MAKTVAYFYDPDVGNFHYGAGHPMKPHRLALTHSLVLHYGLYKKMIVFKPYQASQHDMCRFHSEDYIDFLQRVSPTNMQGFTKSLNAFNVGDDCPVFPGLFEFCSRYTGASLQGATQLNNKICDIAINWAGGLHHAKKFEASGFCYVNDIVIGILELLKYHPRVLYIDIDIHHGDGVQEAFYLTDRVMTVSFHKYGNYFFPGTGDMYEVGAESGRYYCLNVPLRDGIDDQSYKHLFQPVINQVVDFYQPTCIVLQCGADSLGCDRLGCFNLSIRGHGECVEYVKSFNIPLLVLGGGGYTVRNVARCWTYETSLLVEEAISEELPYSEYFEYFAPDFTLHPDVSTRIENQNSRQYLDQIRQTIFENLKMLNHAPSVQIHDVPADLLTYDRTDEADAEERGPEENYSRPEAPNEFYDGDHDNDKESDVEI
GRK2 inh: inhibitors of human GRK2 displacing RNA aptamer. P25098. bead flow cytometry, FAM-aptamer displacement from GRK2. inhibition of aptamer binding, % at 10 µM. hit rate 0.59% among 330,000;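 active means inhibition of aptamer binding above 40%, roughly 3 SD of noise, on plates passing a quality check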;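 further: median bead fluorescence of bound FAM aptamer so fluorescent compounds give negative values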
Cardio protect: modulators protecting cardiomyocytes from myocardial damage. H9c2 cardiomyocytes, H2O2 injury protection, ATPLite, 2 h. protection from H2O2 cell death, % at 20 µM. hit rate 0.63% among 360,000;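 active means compounds giving at least 50% protection of heart cells from peroxide-induced death in the single-dose screen, raw or plate-pattern-corrected value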
Neddyl block: inhibitors of human cullin neddylation; TR-FRET cullin neddylation, biochemical; inhibition, % at 25 µM; P61081+Q13564; hit rate 0.58% among 360,000; in the data active means inhibition above about 36%
GRK2 CP1: human GRK2 inhibition confirmation, cherry pick 1 | AID 504451 | aptamer displacement, % at 10 µM | shares compounds with GRK2 inh | bead-bound GRK2, FAM-aptamer displacement, flow cytometry | hit rate 4% among 2,000;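 active means aptamer displacement above 40%, near three times the noise of non-fluorescent compounds, on plates passing quality checks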;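 further: negative values mostly reflect intrinsic compound fluorescence rather than true enhancement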
Aptamer quench SP: quenches fluorescent RNA aptamer, GRK2 hit artifact; fluorescence response (% of DMSO), % at 10 µM; Carboxyfluorescein RNA aptamer on beads, flow cytometry quenching; stronger effect = lower value; shares compounds with GRK2 inh; 2,000 tested, under 10 active;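 active means compounds that quench the bead-bound fluorescent RNA probe, cutting fluorescence to under half of the solvent control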;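 further: counterscreen run without GRK2 so only probe quenching by compound is measured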
GRK2 CP2: confirmation of human GRK2 inhibitors binding RNA aptamer site | shares compounds with GRK2 inh | bead-bound GRK2, FAM-aptamer displacement, flow cytometry | inhibition of aptamer binding, % at 10 µM | 360 tested, under 10 active | AID 504782;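 active means inhibition of aptamer binding above 40%, about triple the noise seen with nonglowing compounds, on plates passing quality control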;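 further: negative values mostly come from compounds that fluoresce themselves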
FAM quench SP: quenches fluorescent RNA aptamer, GRK2 hit artifact; 360 tested, under 10 active; AID 588494; carboxyfluorescein RNA aptamer beads, flow cytometry quenching; stronger effect = lower value; fluorescence response vs DMSO, % at 10 µM; shares compounds with GRK2 inh;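 active means response vs DMSO under 50%, meaning signal dropped by over half, treated as fluorescence quencher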;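 further: labelled aptamer on streptavidin beads without GRK2 as a quench counter-screen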
Large screens that a line does not name were inactive (follow-up assays come after a bar, where shown).

CCCNC(=O)C(Cc1cccc(Cl)c1)NC(=O)c1ccc(C#N)cc1 (stereo unspecified)	none
O=C(c1ccc(-n2cnnn2)cc1)N(C1CCCCC1)C1CCCCC1	none
O=C(/C=C/c1ccccc1)NC(=S)NNC(=O)c1cccnc1	HDAC3 inhib inconclusive
C[C@]12C=CC(=O)C=C1CC[C@@H]1[C@@H]2C(=O)C[C@@]2(C)[C@H]1CC[C@]2(O)C(=O)COC(=O)CCC(=O)O	GRK2 inh 78.0 | GRK2 CP1 inactive | Aptamer quench SP inactive
C#CCNC(=O)C1=C[C@H](c2ccc(C(F)(F)F)cc2)[C@@H](CCCO)[C@H](OCC)O1	none (no result: GRK2 inh)
CCCCN(C(=O)c1cccc(-n2cccc2)c1)c1c(N)n(Cc2ccccc2)c(=O)[nH]c1=O	GRK2 inh 46.0 | GRK2 CP1 inactive | Aptamer quench SP inactive
O=C(NC(=S)NCc1cccnc1)c1ccccc1	GRK2 inh 100.0 | GRK2 CP2 inactive | FAM quench SP inactive
O=C(NC(=S)NCc1ccccc1)c1ccc2c(c1)OCO2	GRK2 inh 94.0 | GRK2 CP2 inactive | FAM quench SP inactive
CCCC(=O)Nc1ccc2c(c1)nc1n2CCN(CCOC)C1	none (not shown: Neddyl block)
NC(=O)c1ccc(NC(=O)COC(=O)c2cc3c(s2)CCC3)cc1	GRK2 inh 52.0 | GRK2 CP1 inactive | Aptamer quench SP inactive
COc1ccc(-c2cc3nc(-c4ccccc4)cc(N4CCN(C(=O)c5ccccc5)CC4)n3n2)cc1	none (no result: HDAC3 inhib, GRK2 inh)
COc1ccc2oc(C(=O)NCCc3ccccc3)c(C)c2c1	none
Cc1nn(Cc2c(F)c(F)c(F)c(F)c2F)c(C)c1NC(=O)c1ccc(COc2ccccc2Cl)cc1	none (no result: HDAC3 inhib, GRK2 inh)
COCc1nnc(NC(=O)CCS(=O)(=O)c2ccccc2)s1	none | GRK2 CP1 inactive | Aptamer quench SP inactive
CN(Cc1cccnc1)Cc1c(C(=O)N2CCc3ccccc3C2)nc2ccc(Cl)cn12	GRK2 inh 93 | GRK2 CP1 inactive | Aptamer quench SP inactive
CCc1nonc1NC(=O)COc1cc(C)c(Cl)c(C)c1	GRK2 inh 70 | GRK2 CP1 inactive | Aptamer quench SP inactive
CCNC(=O)N1CCN(C(=O)NCC)CC1	none
Nc1[nH]ncc1-c1ccc(Cl)cc1	GRK2 inh 99 | GRK2 CP1 inactive | Aptamer quench SP inactive
CNc1cncc(-c2ccc(OC)cc2OC)n1	none (not shown: HDAC3 inhib, GRK2 inh, Neddyl block)
COc1cccc(-c2nc(N3CCC(C)CC3)c3ccccc3n2)c1O	GRK2 inh 91.0 | GRK2 CP1 inactive | Aptamer quench SP inactive
O=C(O)c1cc([N+](=O)[O-])ccc1Oc1ccccc1	none (no result: HDAC3 inhib, GRK2 inh)
CC1SC(=Nc2ccccc2)N(S(=O)(=O)c2ccccc2)C1=O (stereo unspecified)	none (no result: HDAC3 inhib)
CCCCN(C(C)=O)c1c(N)n(CCC)c(=O)n(CC(=O)Nc2cc(Cl)cc(Cl)c2)c1=O	none
Cc1ccc(C(O)c2ncc(-c3ccccc3C)[nH]2)cc1F (stereo unspecified)	none (no result: HDAC3 inhib, GRK2 inh)
NS(=O)(=O)c1ccc(NC(=O)c2ccc(-c3ccccc3)cc2)cc1	none (no result: HDAC3 inhib, GRK2 inh)
CCC(C)NC(=O)C1CCC(=O)N1CCc1ccccc1 (stereo unspecified)	none
COC(=O)c1c[nH]c(=O)c2ccccc12	none
COC(=O)Nc1ccc(S(=O)(=O)N2CCN(c3ccc(F)cc3)CC2)cc1	GRK2 inh 50.0 | GRK2 CP1 inactive | Aptamer quench SP inactive
Oc1ccc(C2C[C@H]3CC[C@@H]2C3)cc1O (stereo partly specified)	none
Cc1ccc2[nH]c(-c3ccccc3)c(CN(C)C)c(=O)c2c1	none | GRK2 CP1 inactive | Aptamer quench SP inactive
COc1cccc(C(=O)OCC(=O)c2c[nH]c3ccccc23)c1OC	GRK2 inh 43.0 | GRK2 CP1 inactive | Aptamer quench SP inactive
O=C1c2cccc(-c3ccc(C(F)(F)F)cc3)c2C2CC=CCN12 (stereo unspecified)	none (no result: HDAC3 inhib, GRK2 inh)
COc1ccc(C2N(c3ccccn3)C(=O)C3CCCN32)c(OC)c1 (stereo unspecified)	none
CCCCOc1ccc(C(=O)NN2CCOCC2)cc1	none
CCn1nc(NC(=O)c2cccs2)c2cc3ccccc3nc21	none (not shown: Neddyl block)
O=C(NC1CCN(c2ncccn2)CC1)c1ccccc1Cl	none
O=C(COc1cc(Cl)c(Cl)cc1Cl)N1CCN(c2ccccn2)CC1	GRK2 inh 95 | GRK2 CP1 inactive | Aptamer quench SP inactive
CC1(C)Cc2ccccc2-c2nnc(-c3cccnc3)n21	GRK2 inh 100 | GRK2 CP2 inactive | FAM quench SP inactive
c1ccc(C[C@H]2CN=C(Nc3ccccc3)N2CC2CCCCCC2)cc1	none
CC1CCCC(NC(=O)CCNS(=O)(=O)c2ccc(Br)cc2)C1C (stereo unspecified)	none
COc1ccc(NC(=O)c2ccc(Br)c(S(=O)(=O)N3CCOCC3)c2)cc1	none
CC(Oc1ccc2c(c1)c1ccnc3c4ccccc4c(=O)n2c13)C(=O)NCCN1CCOCC1 (stereo unspecified)	none (not shown: Neddyl block)
Cc1cccc(C)c1NC(=O)C(c1ccccc1OC(F)(F)F)N1CCN(c2ccc(F)cc2)CC1 (stereo unspecified)	none (no result: HDAC3 inhib, GRK2 inh)
FC(F)(F)c1cc(-c2ccc(Cl)cc2)nc2ncnn12	none (not shown: Neddyl block)
Cc1ccc2occ(/C=N/NC(=O)c3ccccc3Br)c(=O)c2c1	none
O=C(O)C1CC(c2cccc(Br)c2)=NO1 (stereo unspecified)	none | GRK2 CP2 inactive | FAM quench SP inactive
CCOC(=O)c1cccc(NC(=O)c2ccc(-n3cnnn3)cc2)c1	none | GRK2 CP1 inactive | Aptamer quench SP inactive
O=C(COC(=O)Cc1ccc(Cl)cc1)NCc1ccco1	GRK2 inh 59.0 | GRK2 CP1 inactive | Aptamer quench SP inactive
CCOc1ccc(NC(=O)Cc2ccc(S(=O)(=O)N3CCOCC3)s2)cc1OCC	none
Nc1nc(=S)c2ncn(C3OC(CO)C(O)C3O)c2[nH]1 (stereo unspecified)	GRK2 inh 87.0 | GRK2 CP1 inactive | Aptamer quench SP inactive
O=C(O)c1c2c(nc3ccc(F)cc13)CCC2	GRK2 inh 72.0 | GRK2 CP1 inactive | Aptamer quench SP inactive
CCc1nnc(NC(=O)CCS(=O)(=O)Cc2ccccc2)s1	none
CN(c1ccc(C(=O)NCc2ccncc2)cc1)S(=O)(=O)c1ccc(Cl)cc1	none (no result: HDAC3 inhib)
O=C(Cn1cc(C(F)(F)F)cc(Cl)c1=O)NCc1ccccc1	none
CCC(C)N1C(=O)N(c2cccc(Cl)c2)C(C)(O)CC1(C)C (stereo unspecified)	none
O=C(c1ccccc1)c1cc([N+](=O)[O-])ccc1N1CCCC1	GRK2 inh 100.0 | GRK2 CP2 inactive | FAM quench SP inactive
O=C(Nc1cc(C(=O)N2CCOCC2)cc(C(=O)N2CCOCC2)c1)c1cc(F)c(F)cc1Cl	none | GRK2 CP1 inactive | Aptamer quench SP inactive
COC(C[C@@H]1O[C@H]1C(=O)[C@@H](C)OCc1ccccc1)OC	none (no result: GRK2 inh)

Source: PubChem BioAssay (several laboratories)
